The values that follow come from the supplement of paper PMC6555819.

The subject of the assay is LXRb:RXRa (NR concentration 270 nM, RXRa partner concentration 90 nM). In words: PBM binding z-score (relative to random genomic background probes); higher = stronger binding; sequences stand for … in GC…GCGATTGACAGCGTAGAATGAAGG
The procedure, abridged:
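Binding z-scores take random background probes as their reference. They come from custom Agilent 4×180K protein-binding microarrays incubated 1 h with ligand-free nuclear receptor dimers, with antibodies against each partner (one per run) detecting binding. Scanned fluorescence was regression-normalized.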
Sequence GCAGACAGGTGAAACGCAGATAACTCAGGGTGGC displayed a PBM binding z-score of -0.285.

On to AGAATGAGGTTAAGATCACGGAAACAGAATACAT, for which the PBM binding z-score was 1.91.

Sequence ATCGAAAGGTCGTAGGTGAGTATACCCACCCGAA yielded a PBM binding z-score of 3.11.

Sequence CCTATTAGTCGACCATAAGGGCAACCGAAGCTCG displayed a PBM binding z-score of 0.208.

The sequence ACAGACAGGTGATGGAGGTAACTCAGGCTATCAT yielded a PBM binding z-score of -0.121.

As to TCTAGCAGGCCAGAGGGTCACTCCAGAGGTACGG, the PBM binding z-score came to 0.582.

The sequence AGAACTAGGGCACGCTGAGTTGATAGCAGAGTAG had a PBM binding z-score of -0.394.

CGTCAAAGTTCAAGGTAACTTAACAGAAAGCAGC had a PBM binding z-score of 3.35.

Consider CCTAGCAGGCCAAACTGGGTCACTCAAGGCTTGA, for which the PBM binding z-score was 1.07.

Sequence TAAATGAGGTTATAAGATCAGGGAACGTTGCAAA registered a PBM binding z-score of 1.55.

CCTACTGGGCCACGAAAGGTCATTAATTCAGTGA had a PBM binding z-score of 4.24.

GCTGCTAGGTCAACTGATGGACAGCTAAAGCTCG showed a PBM binding z-score of 1.66.

Consider AATCGGAGGACAAAGGTCAGAGCTACGCCAGTGA, for which the PBM binding z-score came to 3.53.

The sequence TCGAGTAGGTTAGTCGGGGCATTCAGCCAACATA displayed a PBM binding z-score of 0.294.

Turning to TCATATAGGTAAACAGGTGAAATTCCGTAAGTTA, the PBM binding z-score is 1.2.

Sequence CGAACTAGGTCATCCAGGACAGTGAGTACATTGA showed a PBM binding z-score of 1.9.

ATACCAAGGTGATCGTGAGGTCGCTGATACTAAC registered a PBM binding z-score of 0.766.

TCGAGTAGGTTCGTCGGGGCATTCAGCCAACATA displayed a PBM binding z-score of 0.726.

For TAGCCTAGGTCAGATAGGGCCAGTATACGCTATA, the PBM binding z-score came to 0.697.

As for CAAACTAGGTCACCGGAAGGTCACAGTCCGCATG, the PBM binding z-score turned out to be 4.77.

With CACACTAGGTCAAGGTCAAAGTCGGTTTGTGCCA, the PBM binding z-score amounted to 4.87.

With ACTATTAGTTGAGACGAGGGCAACCAATAGGTTG, the PBM binding z-score came out at 0.143.

ATATGTAGGGTAGCTGGGGTCATTCAGACTAGGC showed a PBM binding z-score of 4.42.

Regarding CCGAGTAGGATATGGGGCATTCAGGCAACGGTGA, the PBM binding z-score was -0.307.

With ATCGACAGGTCGTGAGGTGAGTATACAGAAAGGC, the PBM binding z-score was determined as 0.943.

Sequence GCGTCTGGGGCATCAGCAGGTTACCATAACTTAA showed a PBM binding z-score of 0.524.

On to CCGACTGGGGCAAGGCTACCATAACGCACAGCCA, for which the PBM binding z-score is -0.273.

With CAAACTAGGTCACCGGTAGGTCAAAGTCCGCATG, the PBM binding z-score came out at 4.52.

In the case of TCTTGTAGATCAGCAGTTTAAGAAAGCTGGCCAA, the PBM binding z-score worked out at 0.182.

Sequence CAGCCTAGGTCAGGCCCAGTATAGGAGGAACGTT came in with a PBM binding z-score of 0.0997.

As for ATATATAGGTTAGCTGGGGTCATTCAGACTAGGC, the PBM binding z-score is 5.39.

As to GCTTACGGTTCAAAGGTTATAGCATGAATAGAAT, the PBM binding z-score came out at 4.04.

AGAATGAGGTTACCGAAGATCAGGGAAACGCTTG returned a PBM binding z-score of 2.19.

For AGAATGAGGTTATCCGTAGATCAGGGAAGAAAGT, the PBM binding z-score came out at 1.57.

As to TGAATGAGGTTAAAGATCAGGGAACGTGGCGTCG, the PBM binding z-score turned out to be 1.71.

In turn, AGAATGAGGGTATTAAGATCAGGGAATTGCGGTC came in with a PBM binding z-score of -0.105.

Take CTACCAACGTGAACAAGGTCGTTGATTACTATTC: the PBM binding z-score is 1.48.

For ACTAGTCGGTCAGCTGAGGTCACACACAATTCGG, the PBM binding z-score stood at 3.86.

With CCTTGGAGGACAGAAGGTCAGAGCTGTCCGCTTT, the PBM binding z-score was 1.23.

TGTCAAGGTTCAAAGGTAACGTAAGTATCCACAC showed a PBM binding z-score of 3.74.
